Unmarked numbers belong to inactive results. Inconclusive results are not listed. Activity calls are given as the source filed them. Unless noted, calls follow the shape of the full dose curve.

Experimental findings from PubChem BioAssay (Tox21) are described below.

A short description of test [1]: Nuclear factor erythroid 2-related factor 2/antioxidant responsive element (Nrf2/ARE) small molecule agonists: qHTS cell viability counter screen in human keratinocytes (AID 1919968; active = well fitted curve in the direction sought with a large enough effect in the repeat runs; an effect the other way counts as inactive or inconclusive; also: nearly all actives have a fitted effect of over 55% in size; also: potency is read from the fitted curve at half-maximal effect). Put shortly:
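Cytotoxicity was multiplexed with the Nrf2/ARE luciferase assay in the same wells. Stably transfected HaCaT keratinocytes were treated with test compounds for 23 h at 37 C. Cell viability was then measured by CellTiter-Fluor fluorescence.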
Background: Quantitative high-throughput screening tests each substance at several concentrations.

Test [2] deals with Gonadotropin-releasing hormone receptor (Homo sapiens) (UniProt P30968). As to the kind of experiment: Human gonadotropin-releasing hormone receptor (GnRHR) small molecule agonists, calcium flux assay in GnRHR-HEK293 cells (AID 1920063). Also: nearly all actives have a fitted effect of over 35% in size. The essentials:
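Agonist activity was measured as intracellular calcium flux in HEK293 cells engineered to stably express human GnRHR. After dye loading for 1 hour at 37 C, compounds in DMSO were added and fluorescence was followed for 3 minutes.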
A general note: Calcium flux is commonly read through the fluorescence of an indicator in the cells.

Test [3] concerns the target KiSS-1 receptor (Homo sapiens) (UniProt Q969F8). As to the kind of experiment: Human kisspeptin (KISS1R) small molecule agonists, calcium flux assay in KISS1R-HEK293 cells (AID 1920064; active = well fitted curve in the direction sought with a large enough effect in the repeat runs; an effect the other way counts as inactive or inconclusive). Put shortly:
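Agonist activity is monitored as intracellular calcium rise in engineered HEK293 cells carrying human KISS1R. Cells are dye-loaded for 1 h at 37 C before compound addition, and fluorescence is recorded for 3 min.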

Test [4] in a line: G protein-coupled receptor (GPCR) small molecule agonists, calcium flux assay: HEK293 wild type cell line counter screen (AID 1920065). The essentials:
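Seed cells, incubate 18 h (37 C, 5% CO2); add calcium dye, 1 h at 37 C; pin-transfer compounds, ATP control or DMSO; read fluorescence 480/540 nm each second for 3 min.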

The nature of test [5]: p53 small molecule agonists, cell-based qHTS assay with human liver microsomes (AID 1963577). Put shortly: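 p53RE-bla cells, 4,000/well, compound added after 5 h, with human liver microsomes 0.5 mg/mL and NADPH 0.5 mg/mL final; 16 h at 37 C, then LiveBLAzer 2 h RT, fluorescence.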
Test [6] in a line: p53 small molecule agonists, cell-based qHTS assay with rat liver microsomes (AID 1963578). Put shortly: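 p53RE-bla cells, 4,000/well, pre-incubated 5 h, then given compounds plus rat liver microsomes (0.5 mg/mL final) and NADPH (0.5 mg/mL final). Incubation 16 h at 37 C; beta-lactamase reporter read by LiveBLAzer fluorescence after 2 h at room temperature.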
A short description of test [7]: p53 small molecule agonists, cell-based qHTS assay with human liver microsomes: qHTS cell viability counter screen (AID 1963579). Also: nearly all actives have a fitted effect of over 45% in size. Put shortly: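 p53RE-bla cells, 4,000/well, dosed 5 hours after plating, with human liver microsomes (0.5 mg/mL final) plus NADPH (0.5 mg/mL final), 16 hours at 37 C. Viability read as CellTiter-Glo luminescence after 30 min at room temperature.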

The nature of test [8]: p53 small molecule agonists, cell-based qHTS assay with rat liver microsomes: qHTS cell viability counter screen (AID 1963580). Also: nearly all actives have a fitted effect of over 45% in size. The essentials:
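Counter screen for cytotoxicity under metabolic activation: rat liver microsomes and NADPH, 0.5 mg/mL final each, added with compounds to p53RE-bla HCT-116 cells; 16 h at 37 C, then ATP luminescence read.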

Test [9] can be described thus: p53 small molecule agonists, cell-based qHTS assay: qHTS cell viability counter screen (AID 1963581). Also: nearly all actives have a fitted effect of over 45% in size. The essentials:
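Viability was counter-screened in parallel with the p53 agonist reporter by measuring intracellular ATP luminescence in the same HCT-116 p53RE-bla wells after 16 h compound treatment at 37 C.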

Test [10] in a line: p53 small molecule agonists, cell-based qHTS assay (AID 1963582; active = well fitted activation curve with a large enough effect in the signal ratio in the repeat runs, not every such curve was filed as active; the % refers to the signal ratio). Put shortly:
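Cells carrying a p53-responsive bla reporter are treated with test compounds for 16 h at 37 C; beta-lactamase activity is then detected with LiveBLAzer B/G FRET substrate after 2 h at room temperature.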

Test [11] concerns the target 5-hydroxytryptamine receptor 2A (Homo sapiens) (UniProt P28223). Kind of test: 5-hydroxytryptamine receptor 2A (HTR2A) small molecule antagonists, cell-based qHTS assay (AID 1963586). Also: nearly all actives have a fitted effect of over 45% in size. The essentials:
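CHO cells stably expressing human HTR2A were plated for 18 h at 37 C, then loaded with calcium dye for 1 h. Compounds were preincubated 5 min at room temperature before DOI (4 nM solution) was added. Kinetic fluorescence was read for 3 min.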

The target is the same in test [12]. Kind of test: 5-hydroxytryptamine receptor 2A (HTR2A) small molecule agonists, cell-based qHTS assay (AID 1963587). Also: nearly all actives have a fitted effect of over 30% in size. Put shortly:
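HTR2A-CHO cells, plated 18 h at 37 C/5% CO2, dye-loaded 1 h at 37 C; compounds in DMSO added by pin tool (agonist mode). Intracellular calcium flux read as kinetic fluorescence on FDSS over 2 min at 1 s intervals.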

Test [13] addresses Muscarinic acetylcholine receptor M1 (Homo sapiens) (UniProt P11229). Kind of test: Cholinergic receptor muscarinic 1 (CHRM1) small molecule antagonists, cell-based qHTS assay (AID 1963588). Also: nearly all actives have a fitted effect of over 40% in size. Put shortly:
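Compounds were tested at 15 concentrations in three independent runs. Dye-loaded CHRM1-CHO cells were exposed 5 min at room temperature before stimulation by acetylcholine added at 50nM. Intracellular calcium was read kinetically on FDSS for 3 min.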

The target is the same in test [14]. Kind of test: Cholinergic receptor muscarinic 1 (CHRM1) small molecule agonists, cell-based qHTS assay (AID 1963589). Also: nearly all actives have a fitted effect of over 35% in size. The essentials:
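Cells were plated and incubated 18 h at 37 C/5% CO2, loaded with calcium dye for 1 h at 37 C, then treated with compounds in DMSO. Fluorescence was recorded kinetically at 1 sec intervals.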

Test [15] is described as follows: cAMP Responsive Elements (CRE) small molecule agonists, cell-based qHTS assay (AID 1963590). Put shortly: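 Cells carrying a CRE-driven beta-lactamase reporter (HEK 293T) are seeded, incubated overnight (18 h), and treated with test compounds for 3 h at 37 C; reporter activity is then detected with a FRET substrate after 2 h at room temperature.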
A short description of test [16]: cAMP Responsive Elements (CRE) small molecule antagonists, cell-based qHTS assay (AID 1963591; active = well fitted inhibition curve with a large enough effect in the signal ratio in the repeat runs, not every such curve was filed as active; the % refers to the signal ratio). The essentials:
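Cells (CRE-bla HEK 293T, DMEM with 10% dialyzed FBS and 25 mM HEPES) are seeded and incubated 18 h. Compounds are added with NKH477 agonist at 0.25 uM final for 3 h, then FRET substrate for 2 h.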

Test [17] concerns the target D(2) dopamine receptor (Homo sapiens) (UniProt P14416). As to the kind of experiment: Dopamine D2 receptor (DRD2) small molecule antagonists, cell-based qHTS assay (AID 1963595; active = well fitted inhibition curve with a large enough effect in the signal ratio in the repeat runs, with a control signal flat; the % refers to the signal ratio). The essentials: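 Readout: HTRF cAMP, cAMP-d2 competing with cellular cAMP for anti-cAMP cryptate, read after 1 h. Cells: DRD2-HEK293. Conditions: 0.1 mM Ro20-1724, 12 nM quinpirole, 200 nM NKH477, 30 min RT.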

Test [18] has as its target Beta-2 adrenergic receptor (Homo sapiens) (UniProt P07550). Kind of test: Adrenergic beta2 receptor (ADRB2) small molecule antagonists, cell-based qHTS assay (AID 1963592). Also: series mostly up to about 92 µM; nearly all actives have a fitted effect of over 50% in size. Put shortly:
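Assay format: CHO-ADRB2 cells, 18-20hr seeding at 37C/5% CO2, then compound plus 1nM isoproterenol agonist mix for 0.5hr RT. Homogeneous time-resolved fluorescence cAMP detection after 1hr, expressed as 665/615 nm ratio.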

Test [19] has as its target D(2) dopamine receptor (Homo sapiens) (UniProt P14416). As to the kind of experiment: Dopamine D2 receptor (DRD2) small molecule agonists, cell-based qHTS assay (AID 1963594). Also: nearly all actives have a fitted effect of over 35% in size. The essentials: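 HEK293 cells stably expressing DRD2 were cultured 24 h at 37 C, then given Ro20-1724 (0.1 mM final) and compounds for 10 min at room temperature. NKH477 (200nM) was then added for 30 min. cAMP was read by HTRF.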
% is scaled to controls: 0 for no effect and ±100 for the full control effect.

Chain of 5-hydroxytryptamine receptor 2A (Homo sapiens) (P28223 whole entry, looked up): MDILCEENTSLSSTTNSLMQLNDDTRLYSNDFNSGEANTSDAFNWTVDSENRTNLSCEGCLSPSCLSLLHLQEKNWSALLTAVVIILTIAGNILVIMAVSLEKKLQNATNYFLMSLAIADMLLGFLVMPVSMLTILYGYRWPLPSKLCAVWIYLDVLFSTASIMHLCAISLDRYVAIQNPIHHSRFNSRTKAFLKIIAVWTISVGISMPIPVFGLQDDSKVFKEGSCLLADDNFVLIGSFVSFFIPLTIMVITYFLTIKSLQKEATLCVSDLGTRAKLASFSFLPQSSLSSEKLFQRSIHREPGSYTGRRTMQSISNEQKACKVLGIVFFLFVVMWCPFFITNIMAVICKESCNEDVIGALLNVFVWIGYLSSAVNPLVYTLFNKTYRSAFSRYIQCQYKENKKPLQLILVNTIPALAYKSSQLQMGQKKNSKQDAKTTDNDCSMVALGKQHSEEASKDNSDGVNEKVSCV
Chain of Gonadotropin-releasing hormone receptor (Homo sapiens) (P30968 whole entry, looked up): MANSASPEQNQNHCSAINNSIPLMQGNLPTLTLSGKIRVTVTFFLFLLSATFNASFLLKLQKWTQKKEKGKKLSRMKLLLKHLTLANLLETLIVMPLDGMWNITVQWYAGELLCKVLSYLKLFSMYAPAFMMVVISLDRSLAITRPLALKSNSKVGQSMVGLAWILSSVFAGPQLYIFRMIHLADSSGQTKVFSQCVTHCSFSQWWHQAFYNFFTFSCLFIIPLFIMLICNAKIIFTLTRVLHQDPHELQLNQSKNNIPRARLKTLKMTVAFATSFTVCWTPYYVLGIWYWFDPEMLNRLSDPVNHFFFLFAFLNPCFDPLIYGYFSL
Chain of Beta-2 adrenergic receptor (Homo sapiens) (P07550 whole entry, looked up): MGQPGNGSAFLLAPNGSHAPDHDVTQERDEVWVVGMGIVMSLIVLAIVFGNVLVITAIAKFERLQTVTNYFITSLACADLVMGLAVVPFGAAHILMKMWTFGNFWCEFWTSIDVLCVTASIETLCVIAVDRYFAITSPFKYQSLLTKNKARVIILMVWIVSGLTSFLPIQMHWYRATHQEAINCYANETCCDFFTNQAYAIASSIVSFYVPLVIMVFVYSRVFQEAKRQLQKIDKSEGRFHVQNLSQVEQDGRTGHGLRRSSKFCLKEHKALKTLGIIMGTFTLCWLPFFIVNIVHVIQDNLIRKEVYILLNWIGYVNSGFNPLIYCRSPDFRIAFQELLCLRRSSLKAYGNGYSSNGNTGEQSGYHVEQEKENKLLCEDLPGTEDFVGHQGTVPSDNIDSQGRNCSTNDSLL
Chain of D(2) dopamine receptor (Homo sapiens) (P14416 whole entry, looked up): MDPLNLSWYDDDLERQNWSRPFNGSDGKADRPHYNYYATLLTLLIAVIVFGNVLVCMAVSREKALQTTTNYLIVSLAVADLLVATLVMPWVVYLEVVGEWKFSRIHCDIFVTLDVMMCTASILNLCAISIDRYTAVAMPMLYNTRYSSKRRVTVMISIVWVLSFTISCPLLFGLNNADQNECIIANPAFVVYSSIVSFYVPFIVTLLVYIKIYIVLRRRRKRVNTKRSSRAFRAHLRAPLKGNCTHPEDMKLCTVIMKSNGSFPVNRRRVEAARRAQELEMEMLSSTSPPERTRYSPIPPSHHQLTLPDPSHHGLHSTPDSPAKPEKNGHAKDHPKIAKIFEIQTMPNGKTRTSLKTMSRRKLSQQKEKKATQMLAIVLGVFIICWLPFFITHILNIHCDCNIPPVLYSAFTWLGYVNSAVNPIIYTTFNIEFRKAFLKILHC
Chain of KiSS-1 receptor (Homo sapiens) (Q969F8 whole entry, looked up): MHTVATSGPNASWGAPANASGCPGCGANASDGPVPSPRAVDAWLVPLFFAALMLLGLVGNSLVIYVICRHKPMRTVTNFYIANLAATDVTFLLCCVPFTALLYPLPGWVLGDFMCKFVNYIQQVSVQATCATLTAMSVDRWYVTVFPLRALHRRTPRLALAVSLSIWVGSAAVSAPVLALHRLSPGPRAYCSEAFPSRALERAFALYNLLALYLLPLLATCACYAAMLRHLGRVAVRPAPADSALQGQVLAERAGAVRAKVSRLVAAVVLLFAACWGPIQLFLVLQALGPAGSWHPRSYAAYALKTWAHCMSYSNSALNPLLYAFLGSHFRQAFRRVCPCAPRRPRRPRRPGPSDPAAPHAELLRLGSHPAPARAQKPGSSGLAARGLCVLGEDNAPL
Chain of Muscarinic acetylcholine receptor M1 (Homo sapiens) (P11229 whole entry, looked up): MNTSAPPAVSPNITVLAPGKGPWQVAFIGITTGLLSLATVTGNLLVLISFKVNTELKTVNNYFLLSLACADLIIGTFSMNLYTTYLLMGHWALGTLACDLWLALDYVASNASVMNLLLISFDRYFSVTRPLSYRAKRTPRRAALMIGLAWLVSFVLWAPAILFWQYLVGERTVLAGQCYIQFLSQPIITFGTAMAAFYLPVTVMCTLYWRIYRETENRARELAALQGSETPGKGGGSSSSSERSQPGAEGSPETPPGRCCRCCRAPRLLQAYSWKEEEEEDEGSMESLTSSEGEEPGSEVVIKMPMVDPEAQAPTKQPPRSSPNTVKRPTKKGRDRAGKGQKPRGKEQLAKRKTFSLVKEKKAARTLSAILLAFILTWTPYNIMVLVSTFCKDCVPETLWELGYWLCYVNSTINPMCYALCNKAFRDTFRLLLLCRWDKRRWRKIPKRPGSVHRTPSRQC

In the case of `O=C(O)c1cccc(C(=O)O)n1`, the Potency result in test [1], in test [2], in test [5], in test [6], in test [7] and in [8] was “inactive” each time. The Potency entry in test [9], in test [10], in test [11], in [12], in [13] and in test [14] was “inactive” each time. Besides, the Potency entry in test [15], in test [16] and in test [17] was “inactive” each time. The outcome in test [3] and in test [4] was inactive.

For the molecule `CCCCCCCCCCCCN1CCOCC1`, the Potency entry in [1], in [2], in test [5], in test [6], in test [7] and in [8] was “inactive” in each case. The Potency result in test [9], in test [10], in [11], in test [13], in test [14] and in test [15] was “inactive” in each case. Also, the Potency entry in [16], in [18], in test [19] and in [17] was “inactive” each time. Besides, the outcome in [3] and in [4] was inactive.

As for `CCN(CCO)CCCC(C)Nc1ccnc2cc(Cl)ccc12` (configuration not stated), the activity change, negative = cytotoxicity in [1] was -14.6% [at 8.39 µM]; in test [7], -18.4% [at 5.99 µM]; in test [8] it was -0.0605% [at 5.99 µM]; in [9], 14.7% [at 5.99 µM]. In addition, in test [2], the activity change is -0.334% [at 5.22 µM, hits give high values]. For the same molecule, the activation was -0.232% [at 6.97 µM] in [3]; -1.14% [at 5.23 µM] in test [4]; 9.14% [at 5.99 µM] in test [5]; 0.449% [at 5.99 µM] in [6]; 0.694% [at 5.99 µM] in [10]. Also, the activity change, negative = inhibition in test [16] was -1.93% [at 8.39 µM]; in [18], 1.52% [at 8.39 µM]; in test [17], 12.2% [at 8.38 µM].

`COc1ccc(OC)c(OC)c1`: the Potency result in test [1], in [2], in test [5], in [6], in test [7] and in test [8] was “inactive” each time. Also, the Potency entry in test [9], in test [10], in [11], in [12], in test [13] and in test [14] was “inactive” throughout. Besides, the Potency entry in test [15], in test [16], in [18], in test [19] and in [17] was “inactive” throughout. Besides, the outcome in test [3] and in test [4] was inactive.

As to `COc1ccc2sc(C(=O)Nc3nnn[nH]3)c(OC(C)C)c2c1`, the Potency in [1] was 27.2 µM (active). In addition, the Potency result in test [2], in [5], in test [6], in test [7], in test [8] and in [9] was “inactive” throughout. Besides, the Potency result in test [10], in test [12], in test [13], in [14] and in [17] was “inactive” in each case. Further, the result in test [3] and in test [4] was inactive.

As for `CC1CCc2c(N3CCC(O)CC3)c(F)cc3c(=O)c(C(=O)O)cn1c23` (configuration not stated), the Potency entry in [1], in test [2], in test [5], in test [6], in test [7] and in [8] was “inactive” each time. Further, the Potency entry in test [9], in [10], in test [11], in [12], in [13] and in test [14] was “inactive” each time. Also, the Potency entry in [18] and in [19] was “inactive” in each case. In addition, the outcome in test [3] and in [4] was inactive.

For `CC(=O)Oc1ccc(C(C)=O)cc1`, the Potency result in test [1], in test [2], in [5], in test [6], in [7] and in [9] was “inactive” each time. Moreover, the Potency entry in test [10], in test [11], in test [12], in [13], in test [15] and in [16] was “inactive” in each case. In addition, the Potency entry in test [18], in test [19] and in test [17] was “inactive” each time. Also, the result in test [3] and in [4] was inactive.

Regarding `CN(Cc1cc(Br)cc(Br)c1N)C1CCCCC1`, the Potency in test [1] is 16.8 µM (active). The Potency entry in [2], in test [5], in test [6], in test [7], in test [8] and in test [9] was “inactive” in each case. For the same molecule, the Potency entry in [10], in test [18], in test [19] and in [17] was “inactive” in each case. The result in test [3] and in test [4] was inactive.
